We go through 67 molecules from ChEMBL document CHEMBL3988442, “University of Dundee, Small-Polar-MMV Screening Library” (2021).

The campaign covered roughly 38,000 compounds. About 1,200 (3.2%) showed an effect of 50% or more. The median lay at about -58%. This excerpt belongs to a sample that is enriched for strong results.

For the test, the system named is Plasmodium falciparum. Briefly: Calibr Malaria Delayed Death Assay SOP. Format: functional, organism-based. The arrangement: scale not given: in the data most compounds retested in dose-response had high values. To be noted: concentration 4.99e-06 (unit not given; other assays of the set use mol/L).
For the molecule `Cc1nnsc1C(=O)NCc1cccnc1N(C)Cc1ccccc1`, the “Percent Effect” value is on record as -61.52%.

`NC(=O)c1cnc2n1CCN(C(=O)c1cccc(Cn3cccn3)c1)C2`: the “Percent Effect” value is -26.24%.

`Cc1ccc(CN2CC[C@@H]3[C@@H](CO[C@H]3CN3CCN(C)CC3)C2)cc1.O=C(O)C(F)(F)F.O=C(O)C(F)(F)F.O=C(O)C(F)(F)F`: the “Percent Effect” value was -1.718%.

For the molecule `O=C(NCCCn1ccccc1=O)c1cnc(-c2ccsc2)s1`, the “Percent Effect” value is -39.04%.

With `CCN(CC)S(=O)(=O)NC1CCN(c2ccc(OC)cc2)CC1`, the “Percent Effect” value is -62%.

Take `CC(C)(C)CC(=O)Nc1cnn(-c2ccccc2S(C)(=O)=O)c1`: the “Percent Effect” value is given as -5.765%.

For `COc1cccc(Cn2ncnc2CNC(C)=O)c1`, the “Percent Effect” value worked out at -17.74%.

Consider `Cc1ccc2[nH]c(CN3CC[C@@H](N4CCN(C)CC4)[C@H](O)C3)c(C)c2c1`, for which the “Percent Effect” value was -45.01%.

Take `O=C(CCc1cccnc1)N1CCC2(CCN(CC3CCCC3)C2)C1.O=C(O)C(F)(F)F.O=C(O)C(F)(F)F` (configuration not stated): the “Percent Effect” value is 15.87%.

As to `Cn1ccnc1CN1CCC(F)(F)C2(CCN(c3cnccn3)C2)C1.O=C(O)C(F)(F)F` (configuration not stated), the “Percent Effect” value was determined as -1.841%.

Consider `c1ccc2oc(CN3CCCCC3Cn3cncn3)nc2c1` (configuration not stated), for which the “Percent Effect” value is -88.89%.

Regarding `Cc1occc1-c1nnc2n1NC(N)=C(C#N)S2`, the “Percent Effect” value is listed as -74.61%.

For the molecule `O[C@@H]1CN(Cc2cc(Cl)cc3cccnc23)C[C@@H]1O`, the “Percent Effect” value was -71.8%.

Turning to `Cc1cc(C[C@@H]2CCC[C@H]2NCc2ccc(C(F)(F)F)cc2)on1.O=C(O)CC(O)(CC(=O)O)C(=O)O`, the “Percent Effect” value was -14.83%.

Consider `O=C1N(Cc2ccc(F)c(F)c2)CCCC1(O)CNCc1ncc[nH]1` (configuration not stated), for which the “Percent Effect” value was -127.8%.

In the case of `COc1ccc(CCC(=O)NCc2cc(C)on2)cc1`, the “Percent Effect” value is recorded as -56.8%.

In the case of `NC(=O)c1cccnc1N1C[C@@H]2CC[C@H](C1)N(Cc1ccccn1)C2=O`, the “Percent Effect” value is -36.76%.

As for `O=C(C1CC1)N1CCCN(c2ncnc3c2CCNCC3)CC1`, the “Percent Effect” value is recorded as -49.17%.

As for `COc1ccc(C(=O)Nc2ccc3ncn(C(C)C)c(=O)c3c2)cc1`, the “Percent Effect” value is reported as 33.29%.

For the molecule `Cc1cc(CNC(=O)NCC(O)c2cccc(F)c2)no1` (configuration not stated), the “Percent Effect” value was -84.11%.

Turning to `Cc1cccc(N2CCN(C(=O)C3CC4(CCNCC4)CN3)CC2)n1` (configuration not stated), the “Percent Effect” value is on record as -69.89%.

For the molecule `NC(=O)CN(C(=O)c1c[nH]c2ncccc12)C1CCCC1`, the “Percent Effect” value is on record as -54.97%.

As to `Oc1ccc(Cl)cc1CNCc1ccccc1C(F)(F)F`, the “Percent Effect” value is 63.6%.

In the case of `COC(=O)NCCC(=O)NCC1(c2cccc(Cl)c2)CC1`, the “Percent Effect” value was -27.72%.

As to `COc1ncc(C2(O)CCN(Cc3cccc(F)c3F)CC2)c(OC)n1.Cl`, the “Percent Effect” value is on record as -65.3%.

For the molecule `Cc1cnn(C2CCCN(C(=O)c3ccc(-n4ccnc4)cc3)C2)c1` (configuration not stated), the “Percent Effect” value came out at -131.1%.

For the molecule `COc1cc(F)ccc1C(C(=O)O)N(C)CCN1CCCC1` (configuration not stated), the “Percent Effect” value was determined as 71.25%.

Take `CCN1CCCCC1C(=O)N1CCC(OCCOC)CC1` (configuration not stated): the “Percent Effect” value is listed as -112.4%.

In the case of `Cc1noc([C@@H]2C[C@@H]3CCN(c4nnc(C)s4)C[C@H]3O2)n1.O=C(O)C(F)(F)F`, the “Percent Effect” value is -44.29%.

Take `COc1ccc(CN2CCCC2c2cccc(F)c2)c(OC)c1OC` (configuration not stated): the “Percent Effect” value was found to be 58.64%.

With `Fc1ccc(Sc2ccccc2CNC2=NCCN2)cc1.I`, the “Percent Effect” value amounted to 79.96%.

Regarding `Clc1ccc2c(c1)C=C(CNC1CCc3ncnn3C1)CO2` (configuration not stated), the “Percent Effect” value is listed as -63.09%.

Turning to `COc1cc(CN(CCCN(C)C)Cc2ccccn2)cc2c1OCO2.O=C(O)CC(O)(CC(=O)O)C(=O)O`, the “Percent Effect” value stood at 79.66%.

Consider `CCN(CC)CC1CN(Cc2nccs2)Cc2nccn2C1.O=C(O)C(F)(F)F.O=C(O)C(F)(F)F` (configuration not stated), for which the “Percent Effect” value is 18.43%.

In the case of `CNC(=O)CS(=O)(=O)C1CCN(S(=O)(=O)c2ccccc2Cl)CC1`, the “Percent Effect” value turned out to be -120%.

As to `Cc1nnc(N2CC[C@@H](OCC3CC3)[C@@H](Cc3ccccc3)C2)s1.O=C(O)C(F)(F)F`, the “Percent Effect” value amounted to 84.3%.

Take `O=C1CC(c2ccncc2)c2c(sc3c2CCCC3)N1` (configuration not stated): the “Percent Effect” value turned out to be 55.71%.

Consider `Cl.O=C(C1CC1)N1CCc2ccccc2C12CCNCC2`, for which the “Percent Effect” value is on record as -61.72%.

Regarding `O=C(O)C(F)(F)F.O=C(O)C(F)(F)F.c1cnc(N2CC3(CCN(Cc4ccncc4)C3)C2)nc1`, the “Percent Effect” value was -113.7%.

As for `COc1cccc2c1OCC(Cc1cc(C(N)=O)ccn1)C2` (configuration not stated), the “Percent Effect” value was -54.91%.

For the molecule `CCNc1ncc(CN(Cc2ccccc2)CC(C)CO)cn1` (configuration not stated), the “Percent Effect” value is recorded as -11.14%.

Turning to `COc1cccc(OC)c1CN1CC(=O)N(c2ccc(C)cc2)CC1C` (configuration not stated), the “Percent Effect” value turned out to be 75.45%.

Take `COCCC(=O)N1CCC2(CCN(Cc3ccc(C)cc3)CC2)C1.O=C(O)C(F)(F)F`: the “Percent Effect” value is given as -50.1%.

As to `C=C(C)CN1CCCC(NS(C)(=O)=O)C1` (configuration not stated), the “Percent Effect” value was -112.5%.

`OCC1(Cc2cccc(Cl)c2)CCCN(c2ncccn2)C1` (configuration not stated): the “Percent Effect” value is -87.85%.

As for `Cc1ccc(CNC2CC3(CCN(CCO)CC3)c3ccccc32)s1.O=C(O)C(F)(F)F.O=C(O)C(F)(F)F` (configuration not stated), the “Percent Effect” value is 84.71%.

As for `O=C(O)C(F)(F)F.O=S(=O)(C1CC1)N1CCc2ncnc(N3CCCC3)c2CC1`, the “Percent Effect” value is listed as -107.1%.

Turning to `COc1ccc2c(c1)[C@@H](CCNC(C)=O)CC(C)(C)O2`, the “Percent Effect” value is reported as -172.5%.

As to `Cc1ccsc1CN(CCCN(C)C)Cc1ccccn1`, the “Percent Effect” value was 76.79%.

On to `COCCN1CCC(NCc2cccc(F)c2)C1` (configuration not stated), for which the “Percent Effect” value is on record as -58.84%.

On to `CCCNc1ccc(C(=O)NCCc2ccc(Cl)cc2)cn1`, for which the “Percent Effect” value is recorded as -35.94%.

Consider `CC(C)n1nc(CN(C)C)c2c1CN(CC1CC1)CC2.O=C(O)C(F)(F)F.O=C(O)C(F)(F)F`, for which the “Percent Effect” value is recorded as -96.94%.

Take `COc1cccc(S(=O)(=O)NC(=O)CC2CCCO2)c1` (configuration not stated): the “Percent Effect” value is -80.63%.

For the molecule `Cc1ccc(SC2CCCC2)c(C(=O)NCc2n[nH]c(=O)[nH]2)c1`, the “Percent Effect” value turned out to be -25.99%.

Consider `Clc1ccccc1-c1cc(CNc2ncnc3c2CCNCC3)no1`, for which the “Percent Effect” value turned out to be 79.72%.

As for `Cc1n[nH]c(SCCNC2CCN(c3nc4ccccc4s3)CC2)n1`, the “Percent Effect” value was -208.3%.

`Cc1nc(N2CCCC2)ccc1NCc1ccccn1`: the “Percent Effect” value is -6.068%.

For `CN1CCCCC1C(=O)N1CCN(c2ccccc2C#N)CC1` (configuration not stated), the “Percent Effect” value is on record as 8.936%.

On to `COc1ccc(C(C)NCc2cccs2)cc1Cn1cccn1` (configuration not stated), for which the “Percent Effect” value is reported as 28.81%.

Turning to `Cc1ccc2nc(C(=O)N3CC(c4cccnc4)C3)cn2c1`, the “Percent Effect” value is -27.83%.

Turning to `COc1ccc(-n2cccn2)c(CN2CCOCC(CN(C)C)C2)c1` (configuration not stated), the “Percent Effect” value was determined as 78.01%.

`Cc1ccccc1CN1CC[C@H]2C[C@H](C(=O)N(C)C)O[C@H]2C1.O=C(O)C(F)(F)F`: the “Percent Effect” value is listed as -65.63%.

As to `O=C(O)C(F)(F)F.O=C(O)C(F)(F)F.c1csc(CN2CCC3(CC2)CCN(CC2CC2)CC3)n1`, the “Percent Effect” value was determined as 31.82%.

With `O=C(NCCC(O)c1ccoc1)Nc1cccs1` (configuration not stated), the “Percent Effect” value is -113.5%.

In the case of `O=C(O)C(F)(F)F.O=C(c1ccoc1)N1CCOC2(COCCN(CC3CC3)C2)C1` (configuration not stated), the “Percent Effect” value worked out at -22.12%.

`O=C(c1coc(COc2cccc3cnccc23)n1)N1CCCCCC1`: the “Percent Effect” value is 16.31%.

Regarding `Cc1cc(C(O)CCNS(=O)(=O)c2ccc(Cl)s2)c(C)o1` (configuration not stated), the “Percent Effect” value is -41.19%.
